# Screening results (PubChem BioAssay)
# SRC1 inh: inhibitors of human steroid receptor coactivator 1 (SRC1); Q15788; HEK293 GAL4-SRC1 luciferase reporter, luminescence; inhibition, % at 3.6 µM; 0.12% of 360,000 active; AID 588354;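 active means inhibition above the campaign mean plus 3 SD, with each screening campaign given its own cutoff, cut at about 60% in these data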;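 further: 0% = DMSO treated cells and 100% = gossypol at 36 µM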
# SRC2 inh: human SRC2 (NCOA2) inhibition. Q15596. HEK293 GAL4-SRC2 luciferase reporter, luminescence. inhibition, % at 9 µM. 0.17% of 370,000 active. AID 651957;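 active means inhibition above the mean inhibition of all tested compounds plus 3 SD, set per campaign, cut at about 52% in these data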;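 further: 0% = DMSO treated cells and 100% = cells given Gossypol at 36 µM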
# NR2F2 inh: blocks human COUP-TFII nuclear receptor | inhibition, % at 8.6 µM | 0.7% of 370,000 active | AID 686940 | HEK293T NGFI-A luciferase reporter, luminescence;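 active means inhibition above a per-plate cutoff, mean inhibition of test wells between control levels plus 3 SD, cut at about 38% in these data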;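 further: cells cotransfected with COUP-TFII expression vector driving the NGFI-A reporter; 0% = median of COUP-TF2 test wells and 100% = reporter-only cells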
# NCOA3 inh: inhibitors of human steroid receptor coactivator 3 (SRC3). AID 588352. 0.17% of 360,000 active. inhibition, % at 3.6 µM. Q9Y6Q9. HEK293 GAL4-SRC3 luciferase reporter, luminescence;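 active means inhibition above a per-campaign cutoff, the mean of all compounds plus 3 SD, cut at about 60% in these data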;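 further: 0% = DMSO-treated cells and 100% = gossypol-treated cells at 36 µM; higher means less SRC3-driven luciferase light from the GAL4 reporter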
# Gli-Sufu block: Gli-Sufu pathway antagonism; AID 588413; inhibition, % at 5 µM; 0.74% of 340,000 active; Sufu-KO-LIGHT fibroblasts, Gli luciferase reporter luminescence;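 active means inhibition above about 55%, limit read from the data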;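 further: 0% = DMSO-treated cells and 100% = wells with medium but no cells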
# NR5A2 inv ag: inverse agonists of human LRH-1 (NR5A2) | inhibition, % at 3.6 µM | AID 602396 | 0.13% of 360,000 active | HEK293T StAR-luciferase reporter, LRH-1 transfected, 24 h | O00482;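 active means inhibition above the mean inhibition of all tested compounds plus 3 SD, cut at about 73% in these data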;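 further: 0% = DMSO wells and 100% = reporter-only cells lacking LRH-1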
# Gal4-VP16 ctr: inhibits VP16 reporter, flagging COUP-TFII antagonist hits; shares compounds with NR2F2 inh; HEK293 Gal4-VP16 luciferase reporter, luminescence; inhibition, % at 8.5 µM; 25% of 2,500 active; in the data active means inhibition above about 13%
# NR2F2 inh conf: confirmation of human COUP-TFII (NR2F2) inhibitors; HEK293 NGFI-A luciferase reporter, luminescence; 45% of 2,500 active; inhibition, % at 8.5 µM; AID 687008; shares compounds with NR2F2 inh;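 active means mean inhibition over three repeats above a set limit taken from the earlier primary screen, cut at about 38% in these data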;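 further: 100% = cells given the luciferase reporter alone without the COUP-TF2 vector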
# Active calls of the source: *; / = no result given. Only some compounds are listed: those with a hit (about 1.3% of all), similar ones and a draw of the others.
SMILES,SRC1 inh,SRC2 inh,NR2F2 inh,NCOA3 inh,Gli-Sufu block,NR5A2 inv ag,Gal4-VP16 ctr,NR2F2 inh conf
COc1ccc(CNc2ncnc3sccc23)cc1OC,-7,6,48*,21,30,40,-1,23
Cc1ccc(-n2c(SC/C=C/c3ccccc3)nnc2-c2ccco2)cc1,/,9,6,/,/,/,/,/
CC(=O)CC1c2ccccc2C=C(c2ccsc2)N1c1ccc(-c2cccs2)cc1 (stereo not drawn),/,6,46*,/,/,16,-15,-4
CN(C)S(=O)(=O)N1CCC(Oc2cccc(C(=O)NC3CCCCC3)c2)CC1,34,36,57*,15,42,18,-4,40*
Cc1sc2ncnc(SCC(=O)N3CCC(c4noc5ccc(F)cc45)CC3)c2c1C,6,-22,17,16,-16,-9,/,/
COc1ccc(-c2c(Cc3ccccc3)nc(NC(=O)c3ccccc3)n2C)cc1,/,-11,-5,/,/,/,/,/
CCc1ccc(-c2cn3nc(C)c(C)nc3n2)cc1,-30,59*,47*,-20,-17,-52,-42,-13
CSc1cccc(N2CC(C(=O)NCCC3=CCCCC3)CC2=O)c1 (stereo not drawn),-7,1,-20,-2,-6,-43,/,/
O=C(CCCN1C(=O)/C(=C/c2ccccc2Cl)SC1=S)NNC(=O)c1ccc(Cl)cc1Cl,27,81*,72*,34,26,3,39*,42*
CC(=NNC(=O)c1ccncc1)c1cccc(Br)c1,5,-21,-3,-14,1,6,/,/
CC1C(=O)N(Cc2ccccc2F)c2ccccc2N1C(=O)c1c(F)cccc1F (stereo not drawn),11,11,47*,16,2,-11,-5,18
O=C(O)c1ccccc1C(=O)Nc1cccc([N+](=O)[O-])c1,-24,5,-13,-19,0,0,/,/
Cc1[nH]c2ccccc2c1CC(=O)Nc1ccc(Oc2cccnc2)cc1,/,12,4,/,/,/,/,/
CC1(Cc2cccc(F)c2)C(=O)Nc2ccc(-c3cccnc3)cc21 (stereo not drawn),61,52,48*,55,/,17,9,18
OC(c1ccccc1)(c1ccccc1)C1CCN(CCCOc2ccc(-c3cncnc3)cc2)CC1,/,-13,-4,/,/,/,/,/
CC(=O)Nc1cc(-c2nn(C)c(=O)c3ccccc23)ccc1N1CCCCC1,-2,-9,-9,11,5,21,/,/
c1ccc(-c2cc(CSc3nc4ccccc4[nH]3)on2)cc1,0,-13,40*,22,-5,-5,-7,14
O=C(c1ccccc1)c1ccc(OCC(O)CN2CCN(S(=O)(=O)N3CCCCC3)CC2)cc1 (stereo not drawn),14,22,42*,3,11,26,-6,7
Cc1ccc(S(=O)(=O)c2cccc(S(=O)(=O)N3CCCC3)c2)cc1S(=O)(=O)N1CCCC1,16,29,61*,13,20,4,11,24
Cc1cccc(N2CCN(C(=O)C3CCC(CNS(=O)(=O)c4cccs4)CC3)CC2)c1C (stereo not drawn),-4,-3,51*,4,29,2,6,32
CC(=O)/C(N=Nc1ccc2c(c1)OCCO2)=C(\C)O,43,45,68*,57,6,35,-122,-36
COC(=O)[C@]12C[C@H](CC(=O)N3CCC(c4ccccc4)CC3)C(=O)N(Cc3ccc4c(c3)OCO4)C1=C[C@H](C(C)(C)C)O[C@@H]2C,/,11,18,/,/,/,/,/
O=[N+]([O-])c1cccc2[nH]c(CNc3nc(N4CCOCC4)nc4c3ncn4-c3ccsc3)nc12,/,/,67*,/,/,/,25*,41*
O=C(NCCc1ccc(F)cc1)c1ccc(Cl)c(S(=O)(=O)N2CCOCC2)c1,11,21,40*,15,4,3,-10,8
O=C(c1cc2c(s1)-c1ccccc1S(=O)(=O)C2)N1CCN(Cc2ccccc2)CC1,1,20,39*,-2,-3,14,-14,26
SMILES,SRC1 inh,SRC2 inh,NR2F2 inh,NCOA3 inh,Gli-Sufu block,NR5A2 inv ag,Gal4-VP16 ctr,NR2F2 inh conf
O=Nc1c2cc(-c3ccccc3)[nH]nc-2c2ccccc12,-93,-73,-45,-57,-62,-118,/,/
COC(=O)C1=C(C)N(Cc2cccc(C(F)(F)F)c2)C(=NCc2ccc3c(c2)OCO3)NC1c1ccc(Cl)cc1 (stereo not drawn),/,14,3,/,/,/,/,/
COc1ccc(CC(=O)Nc2cccc(SC)c2)cc1OC,18,11,41*,21,14,31,17*,38*
O=C1NC(Cc2ccccc2)c2nc3ccc(Cl)cc3c(=O)n2-c2cc3ccccc3cc21 (stereo not drawn),4,11,-12,-12,/,-15,/,/
COc1ccc(-c2c(C)nn3c(NC4CCCC4)cc(C)nc23)cc1OC,5,-8,1,19,1,54,/,/
CCCCOc1ccc(C)cc1CN(CCO)CCO,-14,-20,7,3,4,-6,/,/
CCN(CC)c1ccc(/C=C/c2ccc3ccc(OC)cc3[n+]2CC)cc1,46,-18,51*,51,84*,74*,20*,67*
COc1ccc(OC)c(/C=C/c2ccc3cccc(O)c3n2)c1,-5,-26,2,-3,/,1,/,/
CCN(CC)S(=O)(=O)c1cc(NC(=O)C(=O)c2c(-c3ccccc3)cc3ccccn23)ccc1C,1,8,39*,-2,24,5,12,18
Oc1ccccc1-c1cc(C(F)(F)C(F)F)nc(-c2ccccc2)n1,-1,12,18,7,0,-4,/,/
CNc1cc(-c2ccc(OC)c(OC)c2)ncn1,-49,-99,-54,-104,/,-72,/,/
O=C(c1cccc(S(=O)(=O)N2CCOCC2)c1)N1CCN(C/C=C/c2ccccc2)CC1,11,13,-9,-16,-10,30,/,/
O=C(N/N=C\c1ccc(-c2ccc([N+](=O)[O-])cc2)o1)c1ccc2c(c1)OCO2,-25,1,1,-5,1,10,/,/
Cn1c(=O)n(C)c2cc([N+](=O)[O-])c(N3CCN(C(=O)c4ccccc4Cl)CC3)cc21,17,14,45*,26,29,24,-8,15
CC(=O)c1c(C)[nH]c(C(=O)C(C)Sc2nnc(NC3CC3)s2)c1C (stereo not drawn),11,-8,37*,25,21,32,-7,12
CN1/C(=C\C(=O)COC(=O)c2ccco2)C(C)(C)c2ccccc21,4,2,4,6,12,16,/,/
CC(=O)N1CCc2cc(S(=O)(=O)NCCC3=CCCCC3)ccc21,13,-23,47*,18,41,30,5,36
C=CCn1c(SCC(=O)O)nnc1-c1ccco1,/,-18,-3,/,/,/,/,/
CC(C)c1ccc(NC(=O)c2ccc(-c3ccnn3C)c3ccoc23)cc1,-19,/,/,-38,/,-13,/,/
